Several values for one entry are separate records, joined by “and”; a condition that tells them apart may be missing. Identical values can stand only once. The source holds several records for some structures; these can differ, active in one and inactive in another. Activity calls are given as the source filed them. The calls were made as follows: active = hit-call score of the fitted dose curve at least 0.9, where 1 is the maximum; inactive = score below 0.9.
What was measured:
[1] = read-out: Interleukin-6 (IL6), IL6 (gene 3569); assay: BSK_CASM3C_IL6: BioMAP Diversity Plus: CASM3C Assay for Interleukin-6 (IL6) Biomarker Activity for (AID 2283040); settings: primary human coronary artery smooth muscle cells; actives raise or lower the signal
[2] = read-out: Tissue plasminogen activator (tPA), PLAT (gene 5327); assay: BSK_BE3C_tPA: BioMAP Diversity Plus: BE3C Assay for Tissue plasminogen activator (tPA) Biomarker Activity (AID 2283041); settings: primary human bronchial epithelial cells; actives raise or lower the signal
Summary of the method: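 Bidirectional curve fitting relative to DMSO defined activity, with tPA detected by ELISA in chemically treated human bronchial epithelial primary cells at 24 hours.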

[3] = read-out: Interleukin-8 (IL8), CXCL8 (gene 3576); assay: BSK_CASM3C_IL8: BioMAP Diversity Plus: CASM3C Assay for Interleukin-8 (IL8) Biomarker Activity (AID 2283042); settings: primary human coronary artery smooth muscle cells; actives raise or lower the signal;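 also: IL-8 protein level quantified by ELISA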
[4] = read-out: Human Leukocyte Antigen - DR isotype (HLADR), HLA-DRA (gene 3122); assay: BSK_CASM3C_HLADR: BioMAP Diversity Plus: CASM3C Assay for Human Leukocyte Antigen - DR isotype (HLADR) Biomarker Activity (AID 2283043); settings: primary human coronary artery smooth muscle cells; actives raise or lower the signal;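 also: cell-surface HLA-DR protein level quantified by ELISA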
[5] = read-out: Macrophage colony-stimulating factor (MCSF), CSF1 (gene 1435); assay: BSK_CASM3C_MCSF: BioMAP Diversity Plus: CASM3C Assay for Macrophage colony-stimulating factor (MCSF) Biomarker Activity (AID 2283044); settings: primary human coronary artery smooth muscle cells; actives raise or lower the signal;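 also: M-CSF protein amount quantified by ELISA after 24 h exposure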
[6] = read-out: Low-density lipoprotein receptor (LDLR), LDLR (gene 3949); assay: BSK_CASM3C_LDLR: BioMAP Diversity Plus: CASM3C Assay for Low-density lipoprotein receptor (LDLR) Biomarker Activity (AID 2283045); settings: primary human coronary artery smooth muscle cells; actives raise or lower the signal;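 also: LDLR protein level on the cell surface quantified by ELISA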
[7] = read-out: Monocyte Chemoattractant Protein-1 (MCP1), CCL2 (gene 6347); assay: BSK_CASM3C_MCP1: BioMAP Diversity Plus: CASM3C Assay for Monocyte Chemoattractant Protein-1 (MCP1) Biomarker Activity (AID 2283046); settings: primary human coronary artery smooth muscle cells; actives raise or lower the signal;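 also: MCP-1 level quantified by ELISA 24 h after dosing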
[8] = BSK_CASM3C_Proliferation: Cell Proliferation Assessment in the BioMAP Diversity Plus: CASM3C Assay (AID 2283047); settings: primary human coronary artery smooth muscle cells;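 also: sulforhodamine B total protein stain as relative cell number at 560 nm; sub-confluent cells exposed 48 h before staining; fitted both ways against DMSO so gain or loss of cell number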
[9] = read-out: Monokine induced gamma interferon (MIG), CXCL9 (gene 4283); assay: BSK_CASM3C_MIG: BioMAP Diversity Plus: CASM3C Assay for Monokine induced gamma interferon (MIG) Biomarker Activity (AID 2283048); settings: primary human coronary artery smooth muscle cells; actives raise or lower the signal;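 also: MIG protein level measured by ELISA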
[10] = read-out: serum amyloid A (SAA), SAA1 (gene 6288); assay: BSK_CASM3C_SAA: BioMAP Diversity Plus: CASM3C Assay for serum amyloid A (SAA) Biomarker Activity (AID 2283049); settings: primary human coronary artery smooth muscle cells; actives raise or lower the signal;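 also: SAA protein level quantified by ELISA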
[11] = BSK_CASM3C_SRB: Viability Assessment in the BioMAP Diversity Plus: CASM3C Assay (AID 2283050); settings: primary human coronary artery smooth muscle cells;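 also: total protein by SRB staining as cytotoxicity measure in parallel cultures; cells exposed to compound for 24 h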
[12] = read-out: Thrombomodulin, THBD (gene 7056); assay: BSK_CASM3C_Thrombomodulin: BioMAP Diversity Plus: CASM3C Assay for Thrombomodulin Biomarker Activity (AID 2283051); settings: primary human coronary artery smooth muscle cells; actives raise or lower the signal;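 also: thrombomodulin protein level measured by ELISA 24 h after dosing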
[13] = read-out: Tissue Factor, F3 (gene 2152); assay: BSK_CASM3C_TissueFactor: BioMAP Diversity Plus: CASM3C Assay for Tissue Factor Biomarker Activity (AID 2283052); settings: primary human coronary artery smooth muscle cells; actives raise or lower the signal;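 also: cell surface tissue factor protein level read by ELISA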
[14] = read-out: Interferon-gamma inducible Protein 10 (IP10), CXCL10 (gene 3627); assay: BSK_hDFCGF_IP10: BioMAP Diversity Plus: hDFCGF Assay for Interferon-gamma inducible Protein 10 (IP10) Biomarker Activity (AID 2283053); settings: primary human foreskin fibroblasts; actives raise or lower the signal
Summary of the method: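 IP-10 levels, quantified by ELISA, are taken from human foreskin fibroblast cultures 24 h after chemical treatment, with DMSO serving as negative control and baseline for bidirectional analysis.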

[15] = read-out: Urokinase-type plasminogen activator receptor (uPAR), PLAUR (gene 5329); assay: BSK_CASM3C_uPAR: BioMAP Diversity Plus: CASM3C Assay for Urokinase-type plasminogen activator receptor (uPAR) Biomarker Activity (AID 2283054); settings: primary human coronary artery smooth muscle cells; actives raise or lower the signal;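 also: cell-surface uPAR protein level quantified by ELISA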
[16] = read-out: Vascular cell adhesion molecule 1 (VCAM1), VCAM1 (gene 7412); assay: BSK_CASM3C_VCAM1: BioMAP Diversity Plus: CASM3C Assay for Vascular cell adhesion molecule 1 (VCAM1) Biomarker Activity (AID 2283055); settings: primary human coronary artery smooth muscle cells; actives raise or lower the signal;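 also: VCAM-1 protein level quantified by ELISA on the cells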
[17] = read-out: Collagen III, COL3A1 (gene 1281); assay: BSK_hDFCGF_CollagenIII: BioMAP Diversity Plus: hDFCGF Assay for Collagen III Biomarker Activity (AID 2283056); settings: primary human foreskin fibroblasts; actives raise or lower the signal
Summary of the method: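 ELISA read-out of collagen III from human skin fibroblast cultures sampled 24 h post-dosing. Values were derived by bidirectional fitting relative to the DMSO vehicle control.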

[18] = read-out: Epidermal growth factor receptor (EGFR), EGFR (gene 1956); assay: BSK_hDFCGF_EGFR: BioMAP Diversity Plus: hDFCGF Assay for Epidermal growth factor receptor (EGFR) Biomarker Activity (AID 2283057); settings: primary human foreskin fibroblasts; actives raise or lower the signal
Summary of the method: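 Measured by ELISA: EGFR levels on primary human foreskin fibroblasts 24 h after chemical treatment, analysed relative to DMSO with bidirectional fitting.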

[19] = BSK_hDFCGF_Proliferation: Cell Proliferation Assessment in the BioMAP Diversity Plus: hDFCGF Assay (AID 2283059); settings: primary human foreskin fibroblasts;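 also: curves fitted for both rise and fall of signal versus DMSO baseline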
Summary of the method: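 Primary human foreskin fibroblasts, sub-confluent; […]; 10% TCA fix, 0.1% SRB stain, A560 total protein. Gain/loss fitted bidirectionally vs DMSO control.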

[20] = read-out: Interleukin-8 (IL8), CXCL8 (gene 3576); assay: BSK_hDFCGF_IL8: BioMAP Diversity Plus: hDFCGF Assay for Interleukin-8 (IL8) Biomarker Activity (AID 2283058); settings: primary human foreskin fibroblasts; actives raise or lower the signal
Summary of the method: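 Cells used are human skin primary fibroblasts. Chemical is added, cultures run 24 h, then IL-8 is quantified by ELISA, and gain or loss versus DMSO control is fitted in both directions.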

Measured: AC50

O=C(Cl)c1c(Cl)c(Cl)c(C(=O)Cl)c(Cl)c1Cl
not listed: [20]
inactive: all other assays above

CCOC(=O)C1=NN(c2ccc(Cl)cc2Cl)C(C)(C(=O)OCC)C1 (configuration not stated)
active: [17] 20 µM
not listed: [14]
inactive: all other assays above

C=CC(=O)OCCCCCCCC(C)C
active: [16] 20 µM | [19] 9.62 µM
not listed: [20]
inactive: all other assays above

CCc1cccc(C)c1N(C(=O)CS(=O)(=O)O)C(C)COC (configuration not stated)
not listed: [17]
inactive: all other assays above

CCCCCCCCCCCC(=O)N(C)CC(=O)O
active: [9] 30.9 µM | [17] 8.61 µM and 24.7 µM
inactive: [1] | [2] | [3] | [4] | [5] | [6] | [7] | [8] | [9] | [10] | [11] | [12] | [13] | [14] | [15] | [16] | [18] | [19]

CCCCCC1=CCCC1=O
not listed: [17]
inactive: all other assays above

Cc1ccc([N+](=O)[O-])cc1N
not listed: [14]
inactive: all other assays above

C1CNCCN1
not listed: [17] | [20]
inactive: all other assays above

C=CC(=O)OCC(C)OCC(C)OCC(C)OC(=O)C=C (configuration not stated)
inactive: [2] | [3] | [6] | [12]
active: [1] 16.1 µM | [4] 14.9 µM | [5] 25.2 µM | [7] 20 µM | [8] 20 µM | [9] 29.1 µM | [10] 5.95 µM | [11] 20 µM | [13] 2.28 µM | [14] 14.4 µM | [15] 8.9 µM | [16] 15.3 µM | [18] 33.4 µM | [20] 33.1 µM | [19] 6.25 µM

Oc1ccccc1Cc1ccccc1O
active: [2] 13.4 µM and 10.2 µM | [16] 0.239 µM | [19] 28.1 µM and 27 µM
inactive: [1] | [3] | [4] | [5] | [6] | [7] | [8] | [9] | [10] | [11] | [12] | [13] | [14] | [15] | [16] | [18] | [20]

CC(C)CCCCCOC(=O)CS
not listed: [20]
inactive: all other assays above

C=CC(=O)NCOCCCC
not listed: [17] | [20]
inactive: all other assays above

CC/C=C\CCOC(=O)c1ccccc1O
inactive: [3] | [8] | [9] | [12] | [18] | [20]
active: [1] 3.97 µM | [2] 20 µM | [4] 32.9 µM | [5] 31.6 µM | [6] 14.4 µM | [7] 20 µM | [10] 20 µM | [11] 34.5 µM | [13] 20 µM | [14] 13.7 µM | [15] 36.3 µM | [16] 32.1 µM | [19] 10 µM

— PubChem BioAssay (EPA / NIEHS)
